The test system of assay [1] is Plasmodium falciparum Sir2 (PF13_0152, Sir2A). Put plainly: pfSir2 binders on small-molecule microarrays, primary screen, biochemical, small-molecule microarray, 635 nm fluorescence (AID 1098).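 Also: score merges spot fluorescence intensity with its signal-to-noise ratio.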 To be noted: small-molecule microarray binding, fluorescence 635 nm; higher = more signal.
A short description of assay [2]: small-molecule microarray binders of probe aDKK1, primary screen, biochemical, biotinylated probe, 635/667 nm fluorescence (AID 1099).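 Also: score merges 667nm spot fluorescence with signal to noise across triplicate slides.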 The settings on record: higher = more signal.
The nature of assay [3]: small-molecule microarray binders of probe aCHRDL2, primary screen, biochemical, biotinylated probe, 635/667 nm fluorescence (AID 1100). The settings on record: higher = more signal.
The nature of assay [4]: splicing luciferase reporter signal modulators, primary screen, spliceosome inhibition project, cell-based, HEK293, splice +/- reporter (AID 1101).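 Also: HEK293 cells carrying a splicing-competent luciferase reporter gene; test concentration not given here.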 The settings on record: luminescence, 24 h, higher = more signal, called active from +8 up or from −8 down.
The target of assay [5] is Fibroblast growth factor 10 (Homo sapiens) (UniProt O15520). Briefly: FGF10 binders on small-molecule microarrays, primary screen, biochemical, small-molecule microarray, 635 nm fluorescence (AID 1102). The settings on record: FGF10 binding, fluorescence 635 nm, higher = more signal.
Sequence of Fibroblast growth factor 10 (Homo sapiens) (O15520 whole entry, looked up): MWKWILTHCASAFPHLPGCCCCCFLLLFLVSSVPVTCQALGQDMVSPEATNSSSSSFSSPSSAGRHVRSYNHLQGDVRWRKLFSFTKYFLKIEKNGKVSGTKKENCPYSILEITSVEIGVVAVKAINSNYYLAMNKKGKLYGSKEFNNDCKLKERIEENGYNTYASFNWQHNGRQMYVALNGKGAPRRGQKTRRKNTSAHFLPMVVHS
Assay [6] has as its system glycogen synthase kinase-3 (GSK3A per assay name; protocol says GSK3B). Briefly: GSK3 binders on small-molecule microarrays, primary screen, biochemical, small-molecule microarray, 635 nm fluorescence, GSK3A (AID 1103). Also: the record names both GSK3A and GSK3B. To be noted: small-molecule microarray binding, fluorescence 635 nm; higher = more signal.
Assay [7] concerns the target Epidermal growth factor receptor (Homo sapiens) (UniProt P00533). Put plainly: EGFR binders on small-molecule microarrays, primary screen, biochemical, small-molecule microarray, 635 nm fluorescence (AID 1104).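 Also: score merges 667 nm emission intensity with spot signal to noise over triplicate slides.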 To be noted: EGFR binding, higher = more signal.
The target of assay [8] is Follistatin-related protein 3 (Homo sapiens) (UniProt O95633). Put plainly: FSTL3 binders on small-molecule microarrays, primary screen, biochemical, small-molecule microarray, 635 nm fluorescence (AID 1105).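 Also: score merges emission near 667 nm and signal to noise per printed spot across three slides.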 To be noted: FSTL3 binding, higher = more signal.
Sequence of Follistatin-related protein 3 (Homo sapiens) (O95633 whole entry, looked up): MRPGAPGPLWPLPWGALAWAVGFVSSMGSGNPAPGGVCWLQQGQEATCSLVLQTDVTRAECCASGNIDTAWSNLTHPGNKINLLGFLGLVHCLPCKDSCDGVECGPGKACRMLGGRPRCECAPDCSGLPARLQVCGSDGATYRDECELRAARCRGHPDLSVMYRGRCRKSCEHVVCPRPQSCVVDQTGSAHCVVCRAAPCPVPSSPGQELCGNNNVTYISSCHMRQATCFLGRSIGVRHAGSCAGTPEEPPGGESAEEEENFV
The target of assay [9] is Dickkopf-related protein 1 (Homo sapiens) (UniProt O94907). Put plainly: DKK1 binders on small-molecule microarrays, primary screen, biochemical, small-molecule microarray, 635 nm fluorescence scan (AID 1106).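 Also: score merges emission near 667 nm with signal to noise over three replicate slides.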 The settings on record: DKK1 binding, higher = more signal.
Sequence of Dickkopf-related protein 1 (Homo sapiens) (O94907 whole entry, looked up): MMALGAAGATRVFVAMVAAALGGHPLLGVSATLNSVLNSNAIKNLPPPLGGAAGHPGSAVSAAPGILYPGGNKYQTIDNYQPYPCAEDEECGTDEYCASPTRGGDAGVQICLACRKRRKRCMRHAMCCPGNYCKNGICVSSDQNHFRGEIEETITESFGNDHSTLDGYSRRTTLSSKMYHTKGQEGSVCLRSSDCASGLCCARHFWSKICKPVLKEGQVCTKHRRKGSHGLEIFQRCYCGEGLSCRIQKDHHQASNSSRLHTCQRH
In assay [10] the test system is Inhibin beta A chain (activin A). Briefly: INHBA (activin A) binders on microarrays, primary screen, biochemical, small-molecule microarray, 635 nm fluorescence scan (AID 1107).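 Also: mouse activin A protein probed at 4.33 µg/mL on printed slides; score merges bound-protein fluorescence near 667 nm with spot signal-to-noise.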 To be noted: small-molecule microarray binding, higher = more signal.
Assay [11] deals with Human papillomavirus type 1a protein E7 (residues 44-93). Put plainly: HPV1a E7 fragment binders on microarrays, primary screen, biochemical, small-molecule microarray, residues 44-93, 635 nm fluorescence (AID 1108).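 Also: E7 fragment applied at 1 µg/mL in TBST for 1 h at 4 C; score combines spot fluorescence with its signal to noise ratio.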 The settings on record: small-molecule microarray binding, fluorescence 635 nm; higher = more signal.
Assay [12] can be described thus: modulators of HCV replicon luciferase signal, primary screen, HCV replication inhibitor project, Huh7 cells, luciferase reporter (AID 1109).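 Also: huh7 hepatoma cells harbouring a luciferase neomycin HCV replicon reporter; luciferase luminescence as measure of HCV replicon replication; test concentration not given here.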 The settings on record: 48 h, higher = more signal. A general note: Replicon systems follow genome replication, usually without infectious particles.
Assay [13] deals with Left-right determination factor 2 (Homo sapiens) (UniProt O00292). Briefly: LEFTY2 binders on small-molecule microarrays, primary screen, biochemical, small-molecule microarray, 635 nm fluorescence scan (AID 1110). To be noted: LEFTY2 binding, higher = more signal.
Sequence of Left-right determination factor 2 (Homo sapiens) (O00292 whole entry, looked up): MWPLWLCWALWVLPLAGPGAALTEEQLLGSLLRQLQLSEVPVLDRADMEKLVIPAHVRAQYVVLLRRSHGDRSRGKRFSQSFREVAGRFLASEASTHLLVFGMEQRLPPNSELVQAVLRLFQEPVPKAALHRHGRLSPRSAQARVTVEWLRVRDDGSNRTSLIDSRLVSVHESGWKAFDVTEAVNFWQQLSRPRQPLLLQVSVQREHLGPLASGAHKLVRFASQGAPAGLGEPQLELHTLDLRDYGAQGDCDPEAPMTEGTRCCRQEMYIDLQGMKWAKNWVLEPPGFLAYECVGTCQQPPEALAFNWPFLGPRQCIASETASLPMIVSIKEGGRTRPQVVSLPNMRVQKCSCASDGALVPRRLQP
Assay [14] deals with Calmodulin-1 (Homo sapiens) (UniProt P0DP23). Put plainly: CALM1 binders on microarrays, EGTA buffer, profiling panel, biochemical, small-molecule microarray, Cy5-labelled CALM1 (AID 1111).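 Also: labelled calmodulin applied in Tris saline Tween buffer holding calcium plus EGTA and DTT.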 The settings on record: Cy5-CALM1 binding fluorescence, higher = more signal.
Assay [15] has the same target. Briefly: calcium-bound CALM1 binders on microarrays, profiling panel, artefact control for SMM control-protein annotation, biochemical, small-molecule microarray, Cy5-labelled CALM1, plus calcium (AID 1112).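 Also: score merges spot fluorescence with signal to noise from triplicate slides.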 To be noted: Cy5-CALM1 binding fluorescence, higher = more signal.
Assay [16] in a line: small-molecule microarray binders of probe aWnt5a, primary screen, biochemical, biotinylated probe, 635/667 nm fluorescence (AID 1113).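 Also: score merges 667 nm fluorescence intensity with signal-to-noise per printed feature.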 The settings on record: higher = more signal.
A short description of assay [17]: small-molecule microarray binders of probe aShh, primary screen, biochemical, biotinylated probe, 635/667 nm fluorescence (AID 1114).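 Also: probe is biotin-labelled aShh protein from a stem cell growth factor screen; measures binding of labelled protein to compounds printed on the slide; score merges feature fluorescence at 667 nm with signal-to-noise.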 The settings on record: higher = more signal.
A short description of assay [18]: small-molecule microarray binders of probe aNog, primary screen, biochemical, biotinylated probe, 635/667 nm fluorescence (AID 1115).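 Also: probe is biotinylated aNog protein used at 0.15 µg/mL for 1 h at 4 C; z-score combines 667 nm fluorescence of each spot with its signal to noise.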 The settings on record: higher = more signal.
Assay [19] has as its target Torsin-1A-interacting protein 1 (Homo sapiens) (UniProt Q5JTV8). Put plainly: LAP1 binders from COS7 cell lysate, primary screen, small-molecule microarray, 635/667 nm fluorescence (AID 1116). To be noted: COS7-hLAP1 lysate binding, 635 nm fluorescence, higher = more signal.
Assay [20] has as its target Alpha-bungarotoxin (Bungarus multicinctus) (UniProt P60615). Briefly: alpha-bungarotoxin binders on microarray, profiling panel, artefact control for SMM control protein annotation, biochemical, small-molecule microarray, Alexa647 label, 635/667 nm fluorescence (AID 1117). To be noted: alpha-BTX-A647 binding fluorescence, higher = more signal.

Active and inactive are the calls of the source.

Sequence of Alpha-bungarotoxin (Bungarus multicinctus) (P60615 whole entry, looked up): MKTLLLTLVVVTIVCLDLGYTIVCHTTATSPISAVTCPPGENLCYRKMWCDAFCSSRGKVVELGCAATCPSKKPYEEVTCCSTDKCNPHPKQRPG
Sequence of Torsin-1A-interacting protein 1 (Homo sapiens) (Q5JTV8 whole entry, looked up): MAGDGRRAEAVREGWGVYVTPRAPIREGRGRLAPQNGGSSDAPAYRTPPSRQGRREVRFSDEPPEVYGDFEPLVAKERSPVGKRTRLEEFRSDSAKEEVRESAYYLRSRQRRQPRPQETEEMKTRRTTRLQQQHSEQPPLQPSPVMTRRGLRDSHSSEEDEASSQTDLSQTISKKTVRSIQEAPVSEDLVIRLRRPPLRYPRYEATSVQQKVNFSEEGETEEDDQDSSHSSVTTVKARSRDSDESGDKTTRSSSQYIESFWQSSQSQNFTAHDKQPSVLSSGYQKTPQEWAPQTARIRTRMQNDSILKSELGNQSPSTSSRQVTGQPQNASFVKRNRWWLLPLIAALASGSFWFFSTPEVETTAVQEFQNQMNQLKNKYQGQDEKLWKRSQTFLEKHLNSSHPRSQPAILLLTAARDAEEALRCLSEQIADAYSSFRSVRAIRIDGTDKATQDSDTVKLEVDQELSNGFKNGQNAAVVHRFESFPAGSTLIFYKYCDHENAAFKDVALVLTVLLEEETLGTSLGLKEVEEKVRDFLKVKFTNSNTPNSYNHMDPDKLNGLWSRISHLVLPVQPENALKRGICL
Sequence of Epidermal growth factor receptor (Homo sapiens) (P00533 whole entry, looked up): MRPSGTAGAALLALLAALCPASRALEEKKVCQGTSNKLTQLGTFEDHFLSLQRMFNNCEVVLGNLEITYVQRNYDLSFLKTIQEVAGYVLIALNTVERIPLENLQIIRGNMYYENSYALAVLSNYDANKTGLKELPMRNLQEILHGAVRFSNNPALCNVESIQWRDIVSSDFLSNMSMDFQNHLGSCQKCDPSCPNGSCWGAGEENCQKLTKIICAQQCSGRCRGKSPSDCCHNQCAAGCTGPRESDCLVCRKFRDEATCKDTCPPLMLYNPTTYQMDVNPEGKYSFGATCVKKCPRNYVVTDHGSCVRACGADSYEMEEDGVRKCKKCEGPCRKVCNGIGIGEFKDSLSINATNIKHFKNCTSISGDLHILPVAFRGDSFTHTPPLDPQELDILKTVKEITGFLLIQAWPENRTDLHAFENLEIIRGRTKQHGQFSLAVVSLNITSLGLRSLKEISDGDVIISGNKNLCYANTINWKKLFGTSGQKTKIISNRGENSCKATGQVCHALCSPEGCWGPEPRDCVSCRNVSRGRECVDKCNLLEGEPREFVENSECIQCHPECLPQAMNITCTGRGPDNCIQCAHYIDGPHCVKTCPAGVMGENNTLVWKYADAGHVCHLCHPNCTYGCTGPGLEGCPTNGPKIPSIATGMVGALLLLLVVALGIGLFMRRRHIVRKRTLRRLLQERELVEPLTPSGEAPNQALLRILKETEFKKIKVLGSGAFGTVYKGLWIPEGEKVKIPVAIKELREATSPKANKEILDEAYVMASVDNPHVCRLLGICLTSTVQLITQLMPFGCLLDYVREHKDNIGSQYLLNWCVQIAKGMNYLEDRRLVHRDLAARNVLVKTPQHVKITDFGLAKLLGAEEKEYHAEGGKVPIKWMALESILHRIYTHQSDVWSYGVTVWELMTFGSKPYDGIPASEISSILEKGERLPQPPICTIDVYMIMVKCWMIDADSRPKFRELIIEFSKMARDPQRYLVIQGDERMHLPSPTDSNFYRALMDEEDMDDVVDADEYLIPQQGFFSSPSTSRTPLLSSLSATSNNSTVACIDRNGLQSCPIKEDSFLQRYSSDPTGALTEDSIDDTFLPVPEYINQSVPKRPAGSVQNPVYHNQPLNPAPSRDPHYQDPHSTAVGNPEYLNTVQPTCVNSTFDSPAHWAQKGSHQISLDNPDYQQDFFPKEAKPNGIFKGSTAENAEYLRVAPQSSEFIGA

`O=C1C2C=CC(C(O)c3ccccn3)N(Nc3ccc([N+](=O)[O-])cc3)C2C(=O)N1c1ccccc1` (stereo not given): the composite z-score in assay [1] worked out at 1.42; in assay [2] it was 1.01; in assay [3] it was 0.891; in [5] it was 0.37; in assay [6], 0.377; in assay [7], 0.0711. In addition, the composite z-score in [8] was 0.55; in assay [9] it was -0.189; in assay [10], 0.522; in assay [11] it was 0.0529; in [13], 0.335; in assay [14], 2.02. The composite z-score in assay [15] was 0.897; in assay [16], -0.0799; in [17], 0.184; in [18], 0.479; in assay [19], 0.958; in [20] it was 1.11. Further, the z-score in [4] is 0.981 (inactive); in [12] it was -0.35.

In the case of `C=CCNC(=O)[C@@H]1[C@H]2C(=O)O[C@H](c3ccccc3)[C@H](c3ccccc3)N2[C@H](c2ccc(OCCO)cc2)[C@@]12C(=O)Nc1ccc(C#CCNC(N)=O)cc12`, the composite z-score is 1.05 in assay [1]; -0.123 in [2]; 0.584 in assay [3]; -0.385 in assay [5]; -0.402 in [6]; -1.13 in [7]. For the same compound, the composite z-score was 0.16 in assay [8]; -0.456 in assay [9]; 1.31 in [10]; 1.24 in [11]; -0.463 in [13]; 1.47 in [14]. The composite z-score is 0.472 in assay [15]; -0.0051 in assay [16]; -0.349 in assay [17]; -0.361 in [18]; 0.0307 in assay [19]; 0.782 in assay [20]. The z-score was -0.0958 (inactive) in [4] and -0.658 in assay [12].

In the case of `C=CC[C@H](OC(=O)Nc1ccc(SC)cc1)c1ccc(O)c(F)c1`, the composite z-score in [1] is 0.983; in assay [2], -0.172; in assay [3] it was 0.277; in assay [5] it was -0.918; in [6], -0.786; in [7], -0.392. For the same compound, the composite z-score was -0.88 in [8]; -1.17 in assay [9]; 0.536 in assay [10]; -0.419 in assay [11]; -0.722 in [13]; -0.652 in assay [14]. Also, the composite z-score was -0.328 in assay [15]; -0.147 in assay [16]; -0.0709 in assay [17]; -0.267 in assay [18]; 1.82 in assay [19]; -0.165 in assay [20]. Moreover, the z-score in assay [4] was -0.354 (inactive); in assay [12], 0.599.

Take `COc1ccc(C(O)C2C=CC3C(=O)N(c4ccccc4)C(=O)C3N2Nc2ccccc2F)c2ccccc12` (stereo not given): the composite z-score in assay [1] was 0.85; in assay [2], 1.59; in assay [3], 1.4; in assay [5], 1.04; in assay [6] it was 1.32; in assay [7], 0.531. The composite z-score in assay [8] is 1.36; in assay [9] it was -0.265; in assay [10] it was 1.02; in [11] it was 0.459; in [13], 0.903; in assay [14], 2.6. Moreover, the composite z-score in assay [15] is 0.994; in [16], 0.416; in assay [17] it was 0.425; in assay [18], 1.26; in [19] it was 1.28; in [20] it was 2.12. For the same compound, the figures for the z-score in assay [4] and in [12] were -0.038 (inactive) and -0.673, respectively.

As for `COc1c(C)cc(-c2nc(-c3ccccc3)c3c(c2C)CO[Si]3(C(C)C)C(C)C)cc1C`, the composite z-score in [1] was -0.186; in assay [2], -0.141; in assay [3], 0.0757; in [5] it was 0.295; in [6], 0.324; in assay [7] it was 0.387. The composite z-score in assay [8] came out at 0.338; in assay [9], 0.305; in assay [10] it was 0.698; in assay [11], 0.0725; in assay [13], 0.513; in assay [14] it was 0.0032. Besides, the composite z-score in assay [15] is 0.154; in assay [16], -0.0478; in assay [17] it was -0.0769; in [18] it was 0.239; in assay [19] it was -0.0032; in assay [20], -0.0073. For the same compound, the z-score in [4] is -0.394 (inactive); in assay [12], -0.77.

Consider `COCCOC(=O)N1C(=O)[C@@]2(c3cc(C#CCC(C(=O)OC)C(=O)OC)ccc31)[C@H](c1ccc(O)cc1)N1[C@H](c3ccccc3)[C@H](c3ccccc3)OC(=O)[C@H]1[C@@H]2C(=O)N1CCc2cc(OC)c(OC)cc2C1`, for which the composite z-score in assay [1] is 1.21; in assay [2] it was -0.149; in assay [3], 0.131; in assay [5], 1.09; in [6] it was 1.08; in assay [7], 0.294. Further, the composite z-score in assay [8] turned out to be 0.728; in [9], 0.384; in assay [10], 0.0348; in assay [11] it was 0.438; in [13], 1.04; in assay [14], 0.505. Also, the composite z-score was 0.781 in [15]; 0.0215 in [16]; 0.0898 in assay [17]; -0.366 in assay [18]; 1.54 in assay [19]; 1.36 in [20]. Besides, the z-score in assay [4] is 0.0333 (inactive); in assay [12], -0.284.

For the origin of these results see PubChem BioAssay.
